According to the supplement of paper PMC7411054:
Counter-ions that a name gives are not always drawn.

test system: WPMY1-TUBA1B-RELA; assay: phenotypically active (imaging signature differs from DMSO and reproducible) at any of 0.3-9 uM (binary (1 = active, 0 = inactive)); higher = active; settings: treatment time: 24 h
How it was run: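 Four wells per concentration (0.3, 1, 3 or 9 µM) were treated for 24 h in each of fifteen gene-edited reporter lines from A549, HepG2 and WPMY1 cells, then imaged live. After normalising live-cell features to solvent control wells, deviation was defined as ≥3 of 4 wells lying past the 95th percentile of control Euclidean distances. Reproducibility was defined as a median replicate Pearson correlation above the 95th percentile of non-replicates. Both had to hold for phenotypic activity.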

Phenotypically active, active:
OC[C@H]1O[C@@H](n2cnc3c(NCc4ccco4)ncnc32)[C@H](O)[C@@H]1O [Kinetin riboside] 1, N#Cc1c(C2CCNCC2)cc(-c2c(O)cccc2OCC2CC2)nc1N 1, C=CC(=O)Nc1cccc(Nc2nc(Nc3ccc(OCCOC)cc3)ncc2F)c1 1, COc1cc(N2CCC(N3CCN(C)CC3)CC2)ccc1Nc1ncnc(Nc2ccccc2S(=O)(=O)C(C)C)n1 1, Fc1ccccc1CNCc1ccc(-c2ccnc3[nH]ccc23)cc1 [OXA 06 dihydrochloride] 1, C[C@H]1COCCN1c1cc(C2(S(=O)(=O)C3CC3)CC2)nc(-c2ccc(NC(=S)NCCO)cc2)n1 1
